# Source: the supplement of paper PMC4166925
# ± gives the standard deviation of the averaged measurements. Whole data set: some 33,000 sequences, median “E-score (dimensionless, -0.5 to 0.5)” near -0.046, cut for the highest 2% near 0.36. The sample as a whole holds a higher share of the highest values than the screen did.
# System: T1, SpTbr T-box DNA-binding domain (GST fusion)
# T1 sequence: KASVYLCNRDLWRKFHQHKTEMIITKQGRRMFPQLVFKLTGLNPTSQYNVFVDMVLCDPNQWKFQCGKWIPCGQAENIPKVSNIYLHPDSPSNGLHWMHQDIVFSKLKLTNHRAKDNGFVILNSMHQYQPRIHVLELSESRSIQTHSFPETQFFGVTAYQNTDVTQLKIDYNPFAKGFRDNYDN
# Test: PBM E-score of 8-mer (E-score (dimensionless, -0.5 to 0.5)); Tbr is Tbrain of the sea star Patiria miniata (Pm) or the sea urchin Strongylocentrotus purpuratus (Sp); higher = stronger binding preference
# Conditions: the construct has about 5 more residues each side
# Procedure: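 Universal protein-binding microarray (Agilent AMADID 016060, 60-bp probes with a 35-bp variable region) incubated with 200 nM GST-fused Strongylocentrotus purpuratus Tbr T-box DNA-binding domain (residues 362-554) in PBS pH 7.5. Scored for every ungapped 8-mer (given with its reverse complement) as E-score (range -0.5 to 0.5; >0.45 counts as bound) and Z-score of median probe intensity. Two replicate arrays (datasets 1 and 2).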
# 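Further: protein at 200 nM in PBS on universal double-stranded arrays.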
row,Sequence,PBM E-score of 8-mer
1,CCGTACAA,-0.197 ± 0.0048
2,GATGCCTA,-0.279 ± 0.11
3,GTTGACGA,0.279 ± 0.0033
4,CATTCGCC,-0.147 ± 0.039
5,AGACCTTG,-0.19 ± 0.022
6,ACTTCTAC,0.037 ± 0.013
7,CGTGTTAG,0.332 ± 0.015
8,AGGGTGCC,0.267 ± 0.013
9,ATTAACAG,0.139 ± 0.014
10,GCGGGTGA,0.261 ± 0.03
11,AACACCGG,0.118 ± 0.015
12,AAGGTGTG,0.4816 ± 0.0018
13,GCGCTACC,0.295 ± 0.0067
14,CGTGCAAA,0.146 ± 0.024
15,CAATCCTA,-0.0316 ± 0.041
16,AAAGTTCA,-0.0472 ± 0.047
17,CACACGTA,0.356 ± 0.0042
18,AAAGAGAG,-0.0256 ± 0.025
19,CACACTCA,0.407 ± 0.0072
20,GAAGTGTC,0.42864 ± 0.00011
21,CGTCAACA,0.356 ± 0.0058
22,AGGTGACT,0.276 ± 0.001

row,Sequence,PBM E-score of 8-mer
1,GAACCTGC,-0.126 ± 0.13
2,ATAGGCTG,0.0188 ± 0.056
3,CAGAGCTC,-0.265 ± 0.01
4,AAGTGTGG,0.417 ± 0.013
5,TCTGCGAA,0.202 ± 0.04
6,GGTCTCAA,-0.0536 ± 0.098
7,GAGGATGC,-0.0317 ± 0.049
8,ACCTAGAA,-0.0152 ± 0.079
9,CGAAGTAC,-0.169 ± 0.067
10,CTGTCATA,0.122 ± 0.036
11,CCACATCC,-0.0299 ± 0.14
12,CAGGCTAC,-0.221 ± 0.014
13,GGTGCATA,0.0222 ± 0.011
14,AGGGTGAT,0.123 ± 0.024
15,CTGTTAGA,0.11 ± 0.12
16,ACGCGCCG,0.227 ± 0.11
17,TCTCACCA,0.372 ± 0.011
18,ACTGTGAG,0.269 ± 0.031
19,CACCTTGC,0.389 ± 0.013
20,AGGAGGTA,-0.0388 ± 0.051
21,ATGTAAAC,0.0731 ± 0.026
22,CGCTAACC,0.19 ± 0.0091

row,Sequence,PBM E-score of 8-mer
1,AGCGAACG,0.0538 ± 0.025
2,AACTCACG,0.00507 ± 0.019
3,CGAAGACC,-0.109 ± 0.036
4,CACCTCCG,0.4516 ± 0.0039
5,AGTCGCAA,0.132 ± 0.0059
6,AGTACTGA,-0.0534 ± 0.012
7,CTAGCACC,0.415 ± 0.014
8,AAACCATC,-0.0776 ± 0.02
9,CGTGTGAA,0.4643 ± 0.0031
10,AAGAATGT,-0.0437 ± 0.045
11,AGTGGAGA,-0.0675 ± 0.13
12,CGGTGTTA,0.3373 ± 0.0021
13,ATGTGTGG,0.356 ± 0.007
14,ATTTCGCG,0.389 ± 0.016
15,ACGTGTGA,0.4797 ± 0.0017
16,AAGTGACG,0.4 ± 0.0071
17,CACCTGCG,0.425 ± 0.0075
18,AAAACTCC,-0.156 ± 0.054
19,GCCTCCGA,-0.0614 ± 0.071
20,ATACCCTG,-0.119 ± 0.008
21,GGTGTGGA,0.456 ± 0.014
22,CACCTCGA,0.44517 ± 8.5e-05

row,Sequence,PBM E-score of 8-mer
1,AGGACTAT,-0.234 ± 0.035
2,ACTTGTAC,-0.109 ± 0.04
3,CCACACCC,0.414 ± 0.024
4,CACGTGAC,0.286 ± 0.042
5,CACCTCAA,0.375 ± 0.024
6,GGGTGCGA,0.4746 ± 0.00052
7,ACCTTAGC,0.211 ± 0.014
8,ACACCATA,0.231 ± 0.071
9,GATCGGAC,-0.287 ± 0.013
10,CATGCGAG,0.106 ± 0.012
11,AGGGTGCA,0.188 ± 0.025
12,ATCTCACA,0.372 ± 0.0029
13,GTGATAAA,0.305 ± 0.051
14,ACACCTAG,0.444 ± 0.0087
15,ACGTGAAC,0.126 ± 0.031
16,CTCGGCCC,-0.0368 ± 0.041
17,CTCGTTAC,-0.116 ± 0.031
18,AGCGCACG,0.137 ± 0.04
19,CACACATA,0.3998 ± 0.0028
20,ATATAGTC,-0.0444 ± 0.027
21,CTTAGCAA,0.0388 ± 0.079
22,CGGCGACA,0.296 ± 0.018

row,Sequence,PBM E-score of 8-mer
1,TGGGGTAA,-0.1604 ± 0.001
2,TTGCTAAA,0.109 ± 0.08
3,CTGTGATA,0.23 ± 0.055
4,GGCGCTAA,0.4 ± 0.035
5,AGGTGATG,0.3942 ± 0.0033
6,AAAGCAGT,-0.167 ± 0.049
7,GCAAGAGC,-0.0244 ± 0.092
8,CCACACCG,0.226 ± 0.071
9,AAACCTTG,-0.17 ± 0.045
10,TCTTGTCA,0.24 ± 0.014
11,GCTTGCGA,0.16 ± 0.0045
12,CGAAATCG,0.2456 ± 0.0015
13,GGTGTTGA,0.4631 ± 0.0038
14,GCATTCTA,-0.293 ± 0.06
15,CGGGTGAA,-0.3489 ± 0.0032
16,AAATAGCG,0.169 ± 0.013
17,ACAATAGA,-0.149 ± 0.042
18,ACTGTTAT,0.152 ± 0.032
19,AGCATGGA,-0.0258 ± 0.071
20,GCGTGACA,0.345 ± 0.023
21,AATAGCAT,-0.0159 ± 0.004
